# Data taken from PubChem BioAssay (Tox21).
# Results filed as inconclusive are left out. A number with no mark means an inactive call. Activity calls are given as the source filed them. Calls come from the whole dose curve; as a rule, active = well fitted cell-killing curve with a large enough effect in the repeat runs; inconclusive = weak or mixed curves, or effect the other way; inactive = no such curve, though single readings can be large or run the other way.
# Assay: qHTS assay to identify small molecule antagonists of the glucocorticoid receptor (GR) signaling pathway - cell viability counter screen (AID 720693); note: nearly all actives have a fitted effect of over 55% in size
# Conditions: GR-bla HeLa viability, CellTiter-Glo luminescence, 18 h, with 5 nM dexamethasone present; series mostly up to 58.5 µM; viability change, negative = cytotoxic: at the top concentration
# % is set by controls: 0 for no effect and ±100 for the full control effect.
row,Structure (SMILES),"viability change, negative = cytotoxic"
1,CC/C=C\C/C=C\C/C=C\CCCCCCCC(=O)OCC,-20.7% [at 78.9 µM]
2,c1ccc(CCCc2ccncc2)cc1,23.4%
3,CCN(CC)CCOC(=O)C(c1ccccc1)c1ccccc1,2.96%
4,Nc1c(Cl)cc(Cl)cc1[N+](=O)[O-],9.88%
5,Cc1ccc2c(c1[N+](=O)[O-])C(=O)c1ccccc1C2=O,0.0654%
6,CC(C)(O)c1coc(S(=O)(=O)NC(=O)Nc2c3c(cc4c2CCC4)CCC3)c1,-0.844%
7,CC(=O)NCCO,5.33%
8,Nc1ccc(N=Nc2ccc(N)cc2)cc1,-7.65%
9,CC(C)OC(=O)c1ccccc1C(=O)OC(C)C,-10.5%
10,COc1cc(S(=O)(=O)Nc2ccccc2)c(OC)cc1N,9.94%
11,COC(=O)c1sccc1S(N)(=O)=O,-1.56%
12,CS(=O)(=O)c1ccc([C@@H](C[C@H]2CCC(=O)C2)C(=O)Nc2cnccn2)cc1Cl,-3.72%
13,CCCCCCC(O)CCCCCCCCCCC(=O)OC (stereo unspecified),23.9%
14,CC(C)(C)C(O)/C=C/c1ccc2c(c1)OCO2 (stereo unspecified),-2.91%
15,O=C(c1ccccc1)c1ccc(O)cc1,-4.86% [at 78.9 µM]
16,O=CNNC=O,12.1% [at 78.9 µM]
17,COc1cc(NC(C)CCCN)c2ncccc2c1 (stereo unspecified),-7.86% [at 27 µM]
18,Nc1nc2ccc(OC(F)(F)F)cc2s1,-10.6%
19,CCN(CC)C(=O)/C(C#N)=C/c1cc(O)c(O)c([N+](=O)[O-])c1,7.68%
20,COc1cc(OC)c2ccc(=O)oc2c1,-6.67%
21,O=C(O)c1cccc(C[C@@H]2COc3ccc(OCc4nc5cc(F)ccc5s4)cc3[C@@H]2O)c1,2.5%
22,c1ccc(CNc2ncnc3c2ncn3C2CCCCO2)cc1 (stereo unspecified),-5.27%
23,CC(C)COC(=O)c1ccc(O)cc1,-8.91%
24,Cc1cc(CCC(=O)OCCOCCOCCOC(=O)CCc2cc(C)c(O)c(C(C)(C)C)c2)cc(C(C)(C)C)c1O,12.9%

# Assay: qHTS assay for identifying genotoxic compounds that show differential cytotoxicity against isogenic chicken DT40 cell lines with known DNA damage response pathways - wild type cell line (AID 743012); note: nearly all actives have a fitted effect of over 60% in size; note: potency is the fitted concentration of half-maximal effect
# Conditions: DT40 wild type chicken cells viability, CellTiter-Glo, 40 h; series mostly up to 68.4 µM; activity change, negative = cytotoxicity: at the top concentration
# Procedure, shortened: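 Cells (DT40 wild type, 300/well) are treated with DMSO-dissolved compounds after a ~0.5 h pre-incubation and kept 40 h at 37 C/5% CO2. Viability is then measured by CellTiter-Glo luminescence following 30 min at room temperature.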
Structure (SMILES),Potency,"activity change, negative = cytotoxicity"
O[C@@H](CNC[C@H](O)[C@H]1CCc2cc(F)ccc2O1)[C@@H]1CCc2cc(F)ccc2O1,6.68 µM (active),–
CCN(Cc1cccc(S(=O)(=O)O)c1)c1ccc(C(=C2C=CC(=[N+](CC)Cc3cccc(S(=O)(=O)O)c3)C=C2)c2ccc(O)cc2S(=O)(=O)[O-])cc1,10.5 µM (active),–
CC(C)C(O)C(C)(C)CO (stereo unspecified),–,-3.63% [at 95 µM]
COC(=O)C1=C(C)NC(C)=C(C(=O)OC(C)(C)CN(C)CCC(c2ccccc2)c2ccccc2)C1c1cccc([N+](=O)[O-])c1 (stereo unspecified),5.96 µM (active),–
CCN(Cc1cccc(S(=O)(=O)O)c1)c1ccc(C(=C2C=CC(=[N+](CC)Cc3cccc(S(=O)(=O)O)c3)C=C2)c2ccccc2S(=O)(=O)[O-])cc1,15.4 µM (active),–
CC(=O)OCCC(C)CC(C)(C)C (stereo unspecified),–,24.1%
C=C(C)c1ccccc1,–,6.12%
CC(=O)Oc1cccc(O)c1,–,12.2%
CO[C@@H]1[C@@H](OC)[C@H](C)[C@@](O)(CC(=O)O)O[C@H]1[C@H](C)[C@H]1O[C@@]2(CC[C@@](C)([C@H]3CC[C@@](C)([C@@H]4O[C@@H]([C@H]5O[C@](C)(O)[C@H](C)C[C@@H]5C)C[C@@H]4OC4C[C@H](OC)[C@@H](OC)[C@H](C)O4)O3)O2)C[C@H](O)[C@H]1C (stereo partly specified),0.168 µM (active),–

# Assay: qHTS assay for identifying genotoxic compounds that show differential cytotoxicity against isogenic chicken DT40 cell lines with known DNA damage response pathways - Rev3 mutant cell line (AID 743014); note: nearly all actives have a fitted effect of over 55% in size; note: potency is the fitted concentration of half-maximal effect
# Conditions: chicken DT40 Rev3-/- viability, CellTiter-Glo, 40 h; series mostly up to 68.4 µM; activity, negative = cytotoxicity: at the top concentration
Structure (SMILES),"activity, negative = cytotoxicity",Potency
O=C1c2ccccc2C(=O)c2c(O)ccc(O)c21,-8.96%,–
Nc1ccc(N=Nc2ccc(N)cc2)cc1,-1.85%,–
CC(C)OC(=O)c1ccccc1C(=O)OC(C)C,–,43.3 µM (active)
O[C@@H](CNC[C@H](O)[C@H]1CCc2cc(F)ccc2O1)[C@@H]1CCc2cc(F)ccc2O1,–,13.3 µM (active)
CCN(Cc1cccc(S(=O)(=O)O)c1)c1ccc(C(=C2C=CC(=[N+](CC)Cc3cccc(S(=O)(=O)O)c3)C=C2)c2ccc(O)cc2S(=O)(=O)[O-])cc1,–,9.32 µM (active)
CC(C)C(O)C(C)(C)CO (stereo unspecified),-1.87% [at 95 µM],–
COC(=O)C1=C(C)NC(C)=C(C(=O)OC(C)(C)CN(C)CCC(c2ccccc2)c2ccccc2)C1c1cccc([N+](=O)[O-])c1 (stereo unspecified),–,6.68 µM (active)
CCN(Cc1cccc(S(=O)(=O)O)c1)c1ccc(C(=C2C=CC(=[N+](CC)Cc3cccc(S(=O)(=O)O)c3)C=C2)c2ccccc2S(=O)(=O)[O-])cc1,–,17.3 µM (active)
CCCCCCCCCCCSCC(=O)O,-5.36%,–
CCCCCCCC/C=C\CCCCCCCC(=O)OCCO,–,81 µM (active)
O=C(O)c1cccc(C[C@@H]2COc3ccc(OCc4nc5cc(F)ccc5s4)cc3[C@@H]2O)c1,–,68.7 µM (active)
CC(=O)OCCC(C)CC(C)(C)C (stereo unspecified),-14.8%,–
C=C(C)c1ccccc1,0.598%,–
Cc1c(C2(c3cc(Br)c(O)c(Br)c3C)OS(=O)(=O)c3ccccc32)cc(Br)c(O)c1Br,–,18.8 µM (active)
CC(=O)Oc1cccc(O)c1,10.7%,–
CC(C)COC(=O)c1ccc(O)cc1,-13.3%,–
CO[C@@H]1[C@@H](OC)[C@H](C)[C@@](O)(CC(=O)O)O[C@H]1[C@H](C)[C@H]1O[C@@]2(CC[C@@](C)([C@H]3CC[C@@](C)([C@@H]4O[C@@H]([C@H]5O[C@](C)(O)[C@H](C)C[C@@H]5C)C[C@@H]4OC4C[C@H](OC)[C@@H](OC)[C@H](C)O4)O3)O2)C[C@H](O)[C@H]1C (stereo partly specified),–,0.15 µM (active)
Cc1cc(CCC(=O)OCCOCCOCCOC(=O)CCc2cc(C)c(O)c(C(C)(C)C)c2)cc(C(C)(C)C)c1O,–,26.6 µM (active)
